This is an account of results in PubChem BioAssay AID1259240 (Keith Lab, Institute of Cancer Science, University of …, 2017).

Molecules are shown by their SMILES. Activity calls are given as the source filed them. Rule as the data show it: active = fold change mostly below about -2 (no sharp cut-off); inactive = mostly above about -1.8.

This experiment can be described thus: TERT promoter activity modulators, primary screen, cell-based, luciferase reporter, human (AID 1259240). The settings on record: A2780 TERT promoter luciferase reporter, 16 h; at 20 µM, fold versus average of vehicle-only wells unless noted.
On to `N#Cc1cnn2c(C(F)(F)F)cc(-c3cccs3)nc12`, for which the fold change was 1.09 (inactive).
Still for that read-out and setting: in the case of `CC12CC(c3ccccc3O1)C(C(=O)OCc1ccccc1)C(=O)N2` (centres undefined) it was -2.11 [at 20 µM] (active).
On the same count and under the same terms, in the case of `CCOC(=O)C1CC2CCCN2C12C(=O)N(Cc1ccccc1)c1ccccc12` (centres undefined) it was -1.82 [at 20 µM] (inactive).
Still for that read-out and setting: in the case of `Cc1cc(Cl)cc2c1NC(c1cccnc1)C1CC=CC21` (centres undefined) it was -2.25 (active); in that of `Cc1nnc2ccc(N3CCN(C)CC3)nn12`, -1.19 [at 20 µM] (inactive).
On to `CC1N=C(c2ccccc2F)c2cc(Cl)ccc2N(Cc2cc(=O)n3ccccc3n2)C1=O` (centres undefined), for which the fold change was -1.26 (inactive).
Turning to `Clc1ccc(Cl)c2c1NC(c1cccnc1)C1CC=CC21` (centres undefined), the compound was called inactive.
With `CCN1CCN(c2ccc3nncn3n2)CC1`, the fold change was -1.39 (inactive).
The same measure, in the same setting: in the case of `Cc1oc(-c2ccccc2F)nc1CN1C(=O)CN=C(c2ccccc2)c2ccccc21` it was -1.14 (inactive).
